Source: PubChem BioAssay AID1159580 (chemical genetic matrix, 2015)
Out of some 5,500 compounds screened, about 2,000 (36%) were called active. Not shown: some 18% with an inconclusive outcome. No stated cut-off is given here; in the data, active means normalized growth mostly below about 0.91 (no sharp cut-off); inconclusive means no clear call, values can overlap the other calls; inactive means mostly above about 0.92. Some of the results follow.

Assay: chemical genetic growth profiling, strain panel (AID 1159580);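 further: tested at 20 µM; growth read once vehicle control cultures reached saturation at 30 °C; 1 = growth at the plate median or of vehicle wells; lower values mean less growth of the strain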
Conditions: S. cerevisiae deletion strains, growth OD

Measured: normalized growth

C(=NC(N=Cc1ccccc1)c1ccccc1)c1ccccc1 (stereo unspecified)
active: locus YLR113W, strain HOG1, hits give low values 0.856
inactive: locus YAR019C, strain CDC15, hits give low values 0.983 | locus YBL105C, strain PKC1, hits give low values 0.991 | locus YBR135W, strain CKS1, hits give low values 0.986 | locus YBR136W, strain MEC1, hits give low values 0.977 | locus YBR160W, strain CDC28, hits give low values 0.989 | locus YDL017W, strain CDC7, hits give low values 0.99 | locus YDL028C, strain MPS1, hits give low values 0.984 | locus YDL101C, strain DUN1, hits give low values 0.994 | locus YDL108W, strain KIN28, hits give low values 0.976 | locus YDL132W, strain cdc53, hits give low values 0.992 | locus YDL214C, strain PRR2, hits give low values 0.956 | locus YDR052C, strain DBF4, hits give low values 0.989 | locus YDR054C, strain cdc34, hits give low values 0.991 | locus YDR226W, strain ADK1, hits give low values 0.992 | locus YDR477W, strain SNF1, hits give low values 0.963 | locus YER123W, strain YCK3, hits give low values 0.937 | locus YER133W, strain GLC7, hits give low values 0.971 | locus YFL009W, strain cdc4, hits give low values 0.992 | locus YFL029C, strain CAK1, hits give low values 0.981 | locus YFR003C, strain YPI1, hits give low values 0.989 | locus YFR019W, strain FAB1, hits give low values 0.962 | locus YFR028C, strain CDC14, hits give low values 0.995 | locus YGR040W, strain KSS1, hits give low values 0.958 | locus YGR052W, strain FMP48, hits give low values 1.03 | locus YGR092W, strain DBF2, hits give low values 0.974 | locus YHR030C, strain SLT2, hits give low values 0.919 | locus YHR079C, strain IRE1, hits give low values 0.934 | locus YHR082C, strain KSP1, hits give low values 0.986 | locus YHR205W, strain SCH9, hits give low values 0.894 | locus YIL147C, strain SLN1, hits give low values 0.984 | locus YJL095W, strain BCK1, hits give low values 0.918 | locus YJL128C, strain PBS2, hits give low values 0.961 | locus YJL157C, strain FAR1, hits give low values 0.977 | locus YJR016C, strain ILV3, hits give low values 0.997 | locus YJR066W, strain TOR1 (second series), hits give low values 0.937 | locus YJR066W, strain TOR1, hits give low values 0.973 | locus YKL048C, strain ELM1, hits give low values 0.957 | locus YKL067W, strain YNK1, hits give low values 0.956 | locus YKL101W, strain HSL1, hits give low values 0.941 | locus YKL193C, strain SDS22, hits give low values 0.995 | locus YKL203C, strain TOR2, hits give low values 1.02 | locus YLR133W, strain CKI1, hits give low values 0.958 | locus YLR403W, strain SFP1, hits give low values 0.945 | locus YML070W, strain DAK1, hits give low values 0.947 | locus YMR001C, strain CDC5, hits give low values 0.995 | locus YMR205C, strain PFK2 (second series), hits give low values 0.953 | locus YMR277W, strain FCP1, hits give low values 0.998 | locus YNL006W, strain LST8, hits give low values 0.994 | locus YNL020C, strain ARK1, hits give low values 0.966 | locus YNL161W, strain CBK1, hits give low values 0.992 | locus YNL183C, strain NPR1, hits give low values 0.946 | locus YNL207W, strain RIO2, hits give low values 0.983 | locus YNL222W, strain SSU72, hits give low values 0.99 | locus YNL307C, strain MCK1 (second series), hits give low values 0.964 | locus YOL078W, strain AVO1, hits give low values 0.992 | locus YOL136C, strain PFK27, hits give low values 0.968 | locus YOR061W, strain CKA2, hits give low values 0.942 | locus YOR119C, strain RIO1, hits give low values 0.972 | locus YOR231W, strain MKK1, hits give low values 0.911 | locus YOR329C, strain SCD5, hits give low values 0.989 | locus YPL031C, strain PHO85, hits give low values 0.962 | locus YPL153C, strain RAD53, hits give low values 0.955 | locus YPL204W, strain HRR25, hits give low values 0.976 | locus YPL209C, strain IPL1, hits give low values 0.99 | locus YPL256C, strain CLN2, hits give low values 0.913 | locus YPR025C, strain CCL1, hits give low values 0.991 | locus YPR106W, strain ISR1, hits give low values 0.99 | locus YPR111W, strain DBF20, hits give low values 0.985 | strain NNK1, hits give low values 0.981 | strain TSCII, hits give low values 0.991
